# Shown are actives, neighbours in structure and some others; about 18% of the full set was active somewhere.
# TDP1 block = blocks human tyrosyl-DNA phosphodiesterase 1; Q9NUW8; recombinant TDP1, AlphaScreen DNA substrate cleavage; Potency, µM (doses to about 130 µM), actives largely listed as inhibitors; actives 0.28% (n = 350,000); note: nearly all actives have a fitted effect of over 40% in size
#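 Compounds were preincubated with Tdp1 (1 nM final) for 15 min at room temperature before substrate (15 nM final) started a 5 min reaction; beads (10 ug/ml final) were then added for 10 min before AlphaScreen detection.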
# VDR inh = blocks the human vitamin D receptor; P11473; VDR-SRC2-3 peptide fluorescence polarization, 2 h; Potency, µM, hits mostly inhibitors; actives 0.93% (n = 400,000); AID 504847
#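 VDR–SRC2-3 interaction, FP format. Cmpds 23 nl via pintool, brief spin, 2 h ambient incubation.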
# GCN5L2 inh = inhibitors of human GCN5L2 histone acetyltransferase | Potency, µM (highest dose often 58.9 µM), usual class: inhibitors | Q92830 | actives 0.21% (n = 390,000) | GCN5L2 HAT assay, ThioGlo1 CoA-SH fluorescence
# Target sequence (Q92830 whole entry, looked up): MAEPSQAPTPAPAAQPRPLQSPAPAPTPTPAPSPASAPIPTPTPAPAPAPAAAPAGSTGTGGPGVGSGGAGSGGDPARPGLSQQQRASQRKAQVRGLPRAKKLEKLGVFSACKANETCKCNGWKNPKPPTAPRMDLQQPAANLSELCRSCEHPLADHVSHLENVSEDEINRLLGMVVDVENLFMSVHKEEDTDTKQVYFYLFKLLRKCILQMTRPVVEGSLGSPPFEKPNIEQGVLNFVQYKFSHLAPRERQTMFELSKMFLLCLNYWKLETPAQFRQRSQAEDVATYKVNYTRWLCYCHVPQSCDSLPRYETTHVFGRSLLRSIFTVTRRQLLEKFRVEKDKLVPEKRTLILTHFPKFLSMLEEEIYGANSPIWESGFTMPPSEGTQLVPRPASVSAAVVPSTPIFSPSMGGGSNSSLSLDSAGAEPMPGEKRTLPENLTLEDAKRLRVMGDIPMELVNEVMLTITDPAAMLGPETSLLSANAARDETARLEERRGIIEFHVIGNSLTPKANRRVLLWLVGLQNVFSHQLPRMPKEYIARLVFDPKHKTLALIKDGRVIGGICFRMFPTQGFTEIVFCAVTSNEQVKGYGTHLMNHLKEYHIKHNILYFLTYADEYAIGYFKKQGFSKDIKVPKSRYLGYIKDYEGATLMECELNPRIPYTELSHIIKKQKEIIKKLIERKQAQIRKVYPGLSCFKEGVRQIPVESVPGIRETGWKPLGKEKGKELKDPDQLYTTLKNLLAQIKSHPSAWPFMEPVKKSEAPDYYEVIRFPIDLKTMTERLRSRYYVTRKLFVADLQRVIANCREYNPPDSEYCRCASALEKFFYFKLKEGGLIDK
#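 Preincubate 20nM GCN5L2 with compound 15 min, RT → add 50uM ThioGlo1 + 75uM H3(1-25) + 70uM acetyl-CoA → read fluorescence 0 and 20 min. Primary qHTS; fluorescent artifacts likely.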
# PLK1 PBD block = blocks phosphopeptide binding to human PLK1 polo-box domain; Plk1 PBD binding of FITC phosphopeptide, fluorescence polarization; Potency, µM, most hits filed as inhibitors; actives 2.8% (n = 360,000); AID 720504; note: series mostly up to about 57 µM; nearly all actives have a fitted effect of over 65% in size
# TDP1 cell CPT = DT40-hTDP1 cell growth loss with CPT. chicken DT40 Tdp1-/-;hTDP1 cells + 20 nM CPT, ATP luminescence, 48 h. Potency, µM (doses to about 46.2 µM), hits mostly inhibitors. actives 12% (n = 420,000); note: nearly all actives have a fitted effect of over 55% in size
#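 Chicken DT40 Tdp1-/- cells stably complemented with human TDP1 were seeded at 400 cells/well in medium containing 20 nM camptothecin, exposed to pin-transferred compounds, and grown at 37 °C for at least 48 hr. Viability was read as ATP luminescence.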
# TDP1 cell noCPT = qHTS for Inhibitors of human tyrosyl-DNA phosphodiesterase 1 (TDP1): qHTS in cells in absence of CPT. DT40 Tdp1-/- hTDP1 cells, no CPT, ATP luminescence, 48 h. Potency, µM (highest dose often 46.2 µM), most hits filed as inhibitors. actives 15% (n = 420,000); note: nearly all actives have a fitted effect of over 55% in size
#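 DT40 Tdp1-/-;hTDP1 cells, no CPT (DMSO vehicle only), 400 cells/well; compounds pin-transferred; ≥48 hr, 37 °C; CellTiter-Glo 30 min RT dark, luminescence read.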
# Numbers stand for hits; i = inactive; ? = inconclusive; nt = no result given; [ ] = dose if it differs, or a comment. Calls come from the whole dose curve; as a rule, active = well fitted curve in the direction sought with a large enough effect; inconclusive = small, poorly fitted or top-dose-only effect, or another doubt; inactive = no such curve, though single readings can be large; an effect the other way counts as inactive or inconclusive.
SMILES,TDP1 block,VDR inh,GCN5L2 inh,PLK1 PBD block,TDP1 cell CPT,TDP1 cell noCPT
O=C(NNC(=O)c1cccc(S(=O)(=O)N2CCCCC2)c1)c1ccccc1,i,i,i,i,i,i
Cc1nc2c(nnn2Cc2ccccc2)c(=O)[nH]1,i,?,i,4.7µM,23µM,?
O=c1c(-c2cc(F)cc(F)c2)nc2cnc(N3CCOCC3)nc2n1-c1ccccc1,nt,i,?,nt,i,i
Cc1ccc(NC(=O)c2nc(SCc3ccccc3F)ncc2Cl)cc1,nt,nt,nt,nt,i,i
CCOC(=O)CCc1c(C)nc(SCc2ccc(C(=O)O)cc2)c(C#N)c1C,nt,i,i,i,i,i
O=C(NCc1ccc(F)cc1)c1ccc(CS(=O)(=O)c2ccc(Cl)cc2)o1,i,i,i,nt,?,16µM
CCc1c(-c2n[nH]c(=S)n2Cc2ccccc2)csc1C,i,i,i,i,5.8µM,4.6µM
COc1cccc(N(CC(=O)N2CCC(C)CC2)S(=O)(=O)c2ccc(C)cc2)c1,i[12.3 µM],i,i,nt,21µM,15µM
COC(=O)N/N=C/c1cn(CCOc2ccccc2OC)c2ccccc12,nt,i,i,i,i,i
Cc1cc2c(cc1C)C(c1cccc(F)c1)CC(=O)N2 (stereo unspecified),nt,i,i,i,?,16.4µM
O=C(Nc1nc2cc3c(cc2s1)OCO3)c1ccco1,nt,i,i,i,?,?
Cc1ccc(S(=O)(=O)N2CCCC2C(=O)OCc2ccco2)cc1 (stereo unspecified),i,i,i,i,14.6µM,20.6µM
COc1ccccc1/C=N/NC(=O)c1cc2c(OC)c(OC)ccc2[nH]1,nt,i,i,i,4.11µM,3.26µM
NCCCC(O)(P(=O)(O)O)P(=O)(O)O,i,i,i,nt,i,i
Cc1ccc2nc3cc([N+](=O)[O-])cc([N+](=O)[O-])c3cc2c1,i,i,i,0.947µM,0.461µM,0.581µM
Nc1nc(-c2ccc(NC(=O)c3ccco3)cc2)cs1,nt,i,i,i,i,?
COc1ccc(C(=O)Oc2c(CN3CCOCC3)cc(Cl)c3cccnc23)cc1,i,i,i,i,8.2µM,5.8µM
Cc1cc(NC(=O)c2cc(-c3ccc(C)c(C)c3)nc3ccccc23)no1,i,i,i,i,11.6µM,10.3µM
COc1cccc(OC)c1OCCN1CCN(C(c2ccccc2)c2ccccc2)CC1,nt,i,i,i,?,?
Cc1ccc2c(c1)c(=O)c1ccccc1n2CCCC(=O)Nc1cc(Cl)ccc1C,i[12.3 µM],i,i,nt,?,16µM
O=C(/C=C/c1ccco1)c1ccccc1O,i,i,?,i,i,i
CCn1c(C(=O)NCCc2ccc(OC)c(OC)c2)cc2sc(Cl)cc21,i,i,i,nt,18.4µM,11.6µM
